# L3MBTL1 block: L3MBTL1 (human) inhibition; AlphaScreen L3MBTL1–H3K9me1 peptide binding; Potency, µM (series often up to 57.1 µM), inactives show top-dose activity, negative = inhibition, actives largely listed as inhibitors; 0.66% of 230,000 active; Q9Y468; AID 485360; also: % is scaled to controls: 0 for no effect and ±100 for the full control effect; nearly all actives have a fitted effect of over 60% in size
#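 AlphaScreen proximity signal between nickel-chelate acceptor and streptavidin donor beads (final 10 ug/mL) reports binding of 50 nM L3MBTL1 to 75 nM biotin-H3 K9me1 peptide; complex incubated with compounds 30 min at room temperature; cefsulodin titration as control.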
# BAZ2B block: BAZ2B (human) inhibition; AlphaScreen BAZ2B-H3K14Ac peptide displacement; Potency, µM (titrated, usually from 114 µM), for the others: at the top dose activity change, negative = inhibition, most hits filed as inhibitors; 4.4% of 360,000 active; Q9UIF8; also: % is scaled to controls: 0 for no effect and ±100 for the full control effect; nearly all actives have a fitted effect of over 60% in size
#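 BAZ2B 50 nM plus b-H3(5-23)K14Ac 50 nM, PBS pH 7.4/0.01% Tween-20, 30 min RT; compound added (max 110 uM), 30 min RT; streptavidin donor/Ni-chelate acceptor beads 10 ug/mL final, 20 min dark; AlphaScreen read.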
# HP1b chromo inh: blocks HP1-beta chromodomain binding to methylated histone tails. 0.56% of 390,000 active. Potency, µM (series often up to 114 µM), without a hit: top-dose activity change, negative = inhibition, usual class: inhibitors. P83916. AID 540317. AlphaScreen HP1-beta / biotin-H3K9me3 peptide binding; also: nearly all actives have a fitted effect of over 70% in size
# Target sequence (P83916 whole entry, looked up): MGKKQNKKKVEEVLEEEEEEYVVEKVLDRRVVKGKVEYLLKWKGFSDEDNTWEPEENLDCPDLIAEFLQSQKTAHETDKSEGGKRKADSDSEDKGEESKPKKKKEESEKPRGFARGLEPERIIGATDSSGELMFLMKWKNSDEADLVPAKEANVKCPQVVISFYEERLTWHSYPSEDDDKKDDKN
#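 HP1-beta protein (50 nM final) preincubated 30 min at room temperature with biotinylated H3(1-18)K9me3 peptide (50 nM) in PBS pH 7.4, 0.01% Tween-20, then compound added for 30 min. AlphaScreen streptavidin donor/nickel chelate acceptor beads (10 ug/mL final), 30 min dark, luminescence read.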
# G9a inh: G9a (human) methyltransferase inhibition; Potency, µM (doses to about 102 µM), without a hit: top-dose activity, negative = inhibition, actives largely listed as inhibitors; AID 504332; G9a H3K9 monomethylation, AlphaScreen, 2 h; 8.8% of 350,000 active; also: % is scaled to controls: 0 for no effect and ±100 for the full control effect; nearly all actives have a fitted effect of over 75% in size
# Target sequence (Q96KQ7 913-1193 limits assumed): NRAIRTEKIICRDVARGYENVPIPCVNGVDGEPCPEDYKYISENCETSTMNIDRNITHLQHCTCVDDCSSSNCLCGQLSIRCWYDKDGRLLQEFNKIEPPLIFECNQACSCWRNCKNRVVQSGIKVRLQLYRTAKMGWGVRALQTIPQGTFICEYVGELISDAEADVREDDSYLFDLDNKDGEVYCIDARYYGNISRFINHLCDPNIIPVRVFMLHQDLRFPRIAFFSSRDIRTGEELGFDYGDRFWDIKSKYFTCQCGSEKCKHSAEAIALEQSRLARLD
#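 Chemiluminescent proximity detection of H3K9 monomethylation, read after 10 min bead incubation in the dark. Reaction: 20 nM G9a, 500 nM biotin-H3K9 peptide, 20 uM SAM cofactor, 2 h, room temperature, following 15 min enzyme-compound preincubation.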
# JMJD2A Tudor inh: inhibitors of human JMJD2A Tudor domain; 4.4% of 390,000 active; O75164; AID 504339; AlphaScreen JMJD2A-Tudor / H3K4me3 peptide binding; Potency, µM (series often up to 114 µM), for inactives: at the highest dose activity change, negative = inhibition, actives largely listed as inhibitors; also: % is scaled to controls: 0 for no effect and ±100 for the full control effect; nearly all actives have a fitted effect of over 50% in size
# Sfp inh: blocks B. subtilis Sfp PPTase activity. Biochemical Sfp PPTase activity, qHTS. Potency, µM, without a hit: largest response in the series, negative = inhibition, hits mostly inhibitors. 3.5% of 310,000 active. Q9F4F7;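 also: the enzyme is Sfp with the accession as filed and its product quenches rhodamine fluorescence; 0% = enzyme reaction without inhibitor and -100% = no enzyme wells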
#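 Fluorescence-quenching assay with 15 nM Sfp, 5 uM rhodamine-CoA and 12.5 uM BHQ-2-labelled ybbR peptide in pH 7.6 Hepes/MgCl2 buffer. Enzyme was pre-incubated with compound for 15 min at room temperature. Rate was taken from the 30-min fluorescence change (525/598 nm).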
# Numbers without * were called inactive; ? = inconclusive; nt = not tested or not shown; ! = not confirmed by another sample; [ ] = another dose, or the depositor's remark. Hits are enriched below; roughly 12% of the tested compounds scored in any of these assays. Calls follow the shape of the dose curve; as a rule, active = well fitted curve in the direction sought with a large enough effect; inconclusive = small, poorly fitted or top-dose-only effect, or another doubt; inactive = no such curve, though single readings can be large; an effect the other way counts as inactive or inconclusive. Potency is read from the fitted curve at half-maximal effect.
SMILES,L3MBTL1 block,BAZ2B block,HP1b chromo inh,G9a inh,JMJD2A Tudor inh,Sfp inh
N#C/C(=C\c1ccc(O)c(O)c1)C(=O)NCCCNC(=O)/C(C#N)=C/c1ccc(O)c(O)c1,nt,nt,nt,1.7µM*,nt,nt
CN1C(=O)C(=Cc2ccccc2OCc2ccc(Cl)cc2)C(=O)N(C)C1=O,1%,9%,24%,-14%[59 µM],4%,50µM*
O=C1NC(=O)N(c2ccccc2)C(=O)/C1=C/C=C/c1ccco1,nt,-35%,-19%,35µM*,-29%,32µM*
CCN1C[C@@]2(OC(=O)c3ccccc3NC(C)=O)CCC(OC)[C@@]34C5CC6C(OC)C[C@@](O)(C(CC23)[C@@H]14)C5(O)C6OC (stereo partly specified),nt,nt,nt,nt,nt,13%
C[C@@H]1OC(=O)[C@H]2C[C@H]3CCCC[C@@H]3[C@@H](/C=C/[C@H]3CCC[C@H](C)N3C)[C@@H]12,nt,nt,nt,25%[59 µM],nt,29%
O=S1(=O)N(CCN2CC=C(c3c[nH]c4cc(F)ccc34)CC2)c2cccc3c2N1CCC3,-13%,?,-17%,30µM*!,?,nt
O=C(N/N=C/c1c(O)n(Cc2ccc(F)cc2)c(=S)[nH]c1=O)c1ccncc1,-28%,79µM*,13%,nt,100µM*,-16%
Clc1ccc2c(c1)C(c1ccccc1)=NCc1nncn1-2,nt,nt,nt,-29%[12.7 µM],nt,9%
C[C@H](CCC(=O)O)[C@H]1CC[C@@H]2[C@H]3CC[C@H]4C[C@@H](O)CC[C@@]4(C)[C@H]3CC[C@]21C,nt,nt,nt,17%[21.5 µM],nt,32%
CC(C)=CCC/C(C)=C/CN(CC(C)O)CC(C)O (stereo unspecified),-11%[11.4 µM],-4%,?,10µM*,3.2µM*,?
COc1cccc(CNCCc2ccc3c(c2)OCO3)c1OC,-6%[2.29 µM],56µM*,-13%,9%[0.501 µM],79µM*,-26%
Cc1[nH]ccc2c1[nH]c1cc(=O)ccc12,2%,-12%,6%,50µM*,-9%,2%
Cc1nc2ccc(P(=O)(O)O)cc2s1,-11%,?,nt,45µM*,nt,-81%
COc1ccc(CCn2c(O)c(C=Nc3ccc(F)cc3)c(=O)[nH]c2=O)cc1OC,1%,-3%,20%,nt,-24%,-13%
O=c1c2ccccc2nc(CSc2ncnc3nc[nH]c23)n1-c1ccccc1Cl,-23%,-6%,15%,?,?,-18%
O=c1[nH]c(=S)n(C2CC2)c(O)c1/C=N/Nc1ccccc1,-5%,-34%,-1%,1.4µM*,?,50µM*
N#Cc1c(Oc2cccc(OS(=O)(=O)CCCC(F)(F)F)c2)cccc1C(F)(F)F,nt,nt,nt,nt,nt,20%
CCN1CCN(Cc2nc3ccc([N+](=O)[O-])cc3c(=O)n2-c2ccccc2F)CC1,nt,2%,23%,?,7%,-12%
CCOC(=O)c1ccc(N=Cc2c(O)n(-c3ccccc3F)c(=S)[nH]c2=O)cc1,3%,2%,36%,-8%[59 µM],-1%,-20%
O=c1[nH]c(=O)n(-c2cccc3ccccc23)c(O)c1C=NCCCn1ccnc1,nt,56µM*,30%,-7%,-6%,15%
CC(C)C[C@H](NC(=O)CNC(=O)[C@H](CCC(N)=O)NC(=O)[C@H](Cc1ccc(O)cc1)NC(=O)[C@@H](NC(=O)[C@H](Cc1ccc(O)cc1)NC(=O)CNC(=O)[C@@H](N)CCCN=C(N)N)C(C)C)C(=O)O,nt,nt,nt,nt,nt,0%
COc1ccc(N2C(=O)CC(N3CC=C(c4ccccc4)CC3)C2=O)cc1 (stereo unspecified),-9%,-11%,0%,10µM*,-23%,4%
O=C(Cn1c(=O)n(Cc2ccccc2)c(=O)c2sc3ccccc3c21)NCc1ccccc1Cl,nt,-32%,63%,10%[59 µM],-5%,nt
Cn1c(O)c(C2=NN(C(=O)CCl)C(c3ccccc3)C2)c(=O)n(C)c1=O (stereo unspecified),-4%,-38%,24%,32µM*,22µM*,-11%
CO[C@H]1[C@@H](O)CC(OC2[C@@H](O)CC(OC3[C@@H](O)C[C@H](OC4CC[C@@]5(C)C(CCC6C5CC(O)[C@]5(C)[C@H](C7=CC(=O)OC7)CCC65O)C4)O[C@@H]3C)O[C@@H]2C)O[C@@H]1C (stereo partly specified),nt,nt,nt,10%[12.7 µM],nt,-7%
SMILES,L3MBTL1 block,BAZ2B block,HP1b chromo inh,G9a inh,JMJD2A Tudor inh,Sfp inh
O=C(COc1ccc(Br)cc1)N1CCN(Cc2ccc3c(c2)OCO3)CC1,nt,50µM*,?,nt,8.9µM*,?
CC[N+](C)(CC)CCCCOc1ccc2c(c1)C(=O)c1cc(OCCCC[N+](C)(CC)CC)ccc1-2,3%,?,?,32µM*,22µM*,14µM*
CCN(CCO)c1ccc(N=Cc2c(O)n(C)c(=S)[nH]c2=O)cc1,nt,56µM*,14%,35µM*,?,40µM*
CC1(C)C(C(=O)NCc2ccco2)C1(C)C,-6%,0%,18%,-10%[59 µM],-14%,-18%
C/C(=N\Nc1ccccc1)c1c(O)[nH]c(=O)[nH]c1=O,nt,-6%,38%,nt,-6%,-9%
C/C=C/C/C=C/CCC(=O)[C@H]1O[C@H]1C(N)=O,nt,nt,nt,?,nt,7%
O=P1(Oc2ccccc2)CC=CC(COC(c2ccccc2)(c2ccccc2)c2ccccc2)O1 (stereo unspecified),nt,nt,20%,nt,-30%,-3%
C=CCn1c(O)c(C(C)=O)c(=O)[nH]c1=O (tested in a mixture with another compound),-2%,-38%,14%,45µM*,-26%,-2%
O=C(O)CNC(=O)[C@@H](CS)Cc1ccccc1,nt,nt,nt,?,nt,35µM*
CCOc1ccc(NC(=O)C2CCCN2C(=O)Oc2ccccc2)cc1 (stereo unspecified),nt,-22%,36%[57 µM],-9%,?,5%
O=C(Nc1cccc2ncccc12)c1ccccc1Cl,-8%,?,2%,79µM*,-10%,-23%
COc1ccccc1N1C(=O)CC(=O)NC1=O,nt,50µM*,0%[57 µM],-4%,-14%,-3%
O=C(O)C1CN(CP(=O)(O)O)CCN1 (stereo unspecified),nt,nt,nt,20%[59 µM],nt,0%
Oc1cc(Cl)cc(Cl)c1Cl,2%,-1%,28%,8%[0.501 µM],-17%,nt
Cc1ccccc1N1C(=O)CC(=O)NC1=O,nt,11%,34%,45µM*,-12%,56µM*
Clc1ccccc1N1CCN(Cc2ccc3c(c2)OCO3)CC1,-8%,79µM*,?,-31%[12.7 µM],28µM*,-26%
CC(C)(C)C(O)C(Oc1ccc(-c2ccccc2)cc1)n1cncn1 (stereo unspecified),nt,nt,nt,nt,nt,-16%
COc1cc2c(cc1O)CCNC2C (stereo unspecified),nt,nt,nt,nt,nt,13%
O=C(CN1CCOCC1)c1ccc2cc[nH]c2c1,10%,4%,28%,32µM*,-30%,50µM*
O=c1[nH]c(O)c(N=Nc2ccc(S(=O)(=O)N3CCOCC3)cc2)c(=O)[nH]1,-16%,-27%,37%,13µM*,-26%,10%

# Assay outcomes: PubChem BioAssay, National Center for Advancing Translational Sciences (NCATS)
